In all, about 310,000 compounds went through this assay and about 14,000 (4.5%) showed an effect of 50% or more. Effects have a minus sign here. This excerpt belongs to a sample that is enriched for strong results.
Molecular target: human ether-à-go-go-related gene (hERG) potassium channel (human, UniProt Q12809)
Test: primary screen, population patch clamp on CHO cells stably expressing hERG; higher = less effect of the substance
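Further: peak tail current of the secondary pulse compared with the same well before compound.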

Chain of human ether-à-go-go-related gene (hERG) potassium channel (Q12809 whole entry, looked up): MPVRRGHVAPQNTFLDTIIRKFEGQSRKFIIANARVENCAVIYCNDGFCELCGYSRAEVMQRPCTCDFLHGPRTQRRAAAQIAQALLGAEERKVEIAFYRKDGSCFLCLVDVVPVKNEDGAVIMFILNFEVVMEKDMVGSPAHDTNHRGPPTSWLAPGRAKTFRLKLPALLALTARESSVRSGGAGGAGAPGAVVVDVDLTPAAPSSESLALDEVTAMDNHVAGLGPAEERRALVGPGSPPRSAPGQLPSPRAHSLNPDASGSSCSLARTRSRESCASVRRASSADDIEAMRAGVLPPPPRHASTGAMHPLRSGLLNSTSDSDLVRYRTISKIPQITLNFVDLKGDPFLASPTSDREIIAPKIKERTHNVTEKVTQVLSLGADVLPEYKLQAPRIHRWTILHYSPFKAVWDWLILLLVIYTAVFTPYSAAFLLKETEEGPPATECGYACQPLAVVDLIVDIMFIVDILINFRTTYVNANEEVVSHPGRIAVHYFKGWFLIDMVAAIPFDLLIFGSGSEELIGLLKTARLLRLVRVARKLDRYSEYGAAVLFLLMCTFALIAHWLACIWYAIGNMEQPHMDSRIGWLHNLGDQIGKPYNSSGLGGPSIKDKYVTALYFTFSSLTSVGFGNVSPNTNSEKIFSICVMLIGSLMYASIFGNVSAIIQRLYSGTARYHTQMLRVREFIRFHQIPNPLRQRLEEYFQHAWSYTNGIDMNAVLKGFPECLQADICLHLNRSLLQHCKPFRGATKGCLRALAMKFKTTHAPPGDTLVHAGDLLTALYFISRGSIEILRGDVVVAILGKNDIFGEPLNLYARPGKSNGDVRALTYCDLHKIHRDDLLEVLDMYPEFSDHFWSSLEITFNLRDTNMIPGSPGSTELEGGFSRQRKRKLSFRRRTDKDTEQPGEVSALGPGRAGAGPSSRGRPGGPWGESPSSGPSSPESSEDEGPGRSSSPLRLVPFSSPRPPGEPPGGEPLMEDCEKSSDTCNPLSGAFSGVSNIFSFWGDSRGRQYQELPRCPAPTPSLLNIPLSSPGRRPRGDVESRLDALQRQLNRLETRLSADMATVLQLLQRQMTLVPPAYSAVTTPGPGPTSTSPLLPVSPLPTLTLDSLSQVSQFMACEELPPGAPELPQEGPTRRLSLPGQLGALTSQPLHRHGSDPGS

SMILES	hERG current change (%, negative = inhibition) at 10uM [%]
Cc1cc(=O)[nH]c2nnc(-c3ccc(Br)cc3)n12	5.99
CCCn1ccnc1SC(C)C(=O)Nc1c(C)n(C)n(-c2ccccc2)c1=O (centres unmarked)	16.9
CN(c1ccccc1)S(=O)(=O)c1ccc(Cl)c(C(=O)Nc2ccncc2)c1	-5.35
Cn1cc([N+](=O)[O-])c(C(=O)Nc2ccc3c(c2)OCCO3)n1	5.3
O=C(Nc1ccc(OCC(F)(F)C(F)F)c(C(F)(F)F)c1)c1ccccc1O	9.65
CCN(CC)CCNC(=O)c1cn(CC)c2ccc(S(=O)(=O)N3CCOCC3)cc2c1=O	14.6
C=CCn1cc(C(=O)NCCCN(CC)CC)c(=O)c2cc(S(=O)(=O)N3CCC(C)CC3)ccc21	-53.7
CCOC(=O)C1CCN(c2c(Nc3ccc(C)c(C)c3)c(=O)c2=O)CC1	-12.6
COc1cccc(-n2c(=S)sc3c(=O)n(-c4ccccc4C)c(SCC(=O)O)nc32)c1	16.5
Cl.O=C(CCS(=O)(=O)c1ccccc1)N(CCCN1CCOCC1)c1nc2ccccc2s1	-14.1
COc1ccc(Nc2nc(N)nc(COc3ccc(OC)cc3)n2)cc1	4.75
COc1ccccc1NC(=O)/C=C/c1ccc2c(c1)OCO2	-8.32
O=S1(=O)C=CC(Nc2ccccc2)C1 (centres unmarked)	-76
CS(=O)(=O)c1ccc(C(=O)NCc2ccccc2F)cc1	6.24
COC(=O)c1sccc1NC(=O)Nc1ccc(OC)cc1OC	-20.3
COc1cccc(C(=O)N(C)CC(=O)Nc2ccc(F)c(F)c2F)c1	11.4
CCOc1ccc(N(CC(=O)NC(C(C)C)C(C)C)S(=O)(=O)c2ccc(OC)c(OC)c2)cc1	38
CC(=O)OC(C)C(=O)NS(=O)(=O)c1ccc(C)cc1 (centres unmarked)	12.3
COc1ccccc1NC(=O)c1ccc(Br)o1	-6.16
O=C(Nc1ncn[nH]1)c1ccc(S(=O)(=O)N2CCOCC2)cc1	-5.88
CN(Cc1nc(-c2cnccn2)no1)CC1(c2ccccc2)CC1(C)C (centres unmarked)	4.2
CCC(=NCCc1c(C)[nH]c2ccccc12)C1=C(O)CC(c2ccccc2)CC1=O (centres unmarked)	6.02
COc1ccc(C(=O)OC2CCCCC2CN(C)C)cc1.Cl (centres unmarked)	14.1
CC(=O)Nc1ccc(NC(=O)COC(=O)Cc2c[nH]c3ccccc23)cc1	10.2

SMILES	hERG current change (%, negative = inhibition) at 10uM [%]
CN(CC(=O)Nc1ccccc1Br)C(=O)CN1CCN(c2ccccc2Cl)CC1	-29.6
COc1ccc2cc(C#N)c(SCC(=O)N3CC(=O)Nc4ccccc43)nc2c1	14.9
O=C(NCC1CCCO1)C1CCN(S(=O)(=O)c2cc(Cl)ccc2Cl)CC1 (centres unmarked)	-19
COC(=O)c1cc(NC(=O)Cn2nc(C)n3cccc3c2=O)cc(C(=O)OC)c1	4.88
COc1ccc(S(=O)(=O)NCCSCc2cccc(C)c2)cc1Br	-0.641
COC(=O)c1c(NC(=S)Nc2ccc(F)cc2[N+](=O)[O-])sc2c1CCCCC2	4.46
CCN(CC)CCCNC(=O)c1oc2ccc3c(c2c1C)C(O)CC(C)(C)O3 (centres unmarked)	-4.08
Cc1cc(N2CCCCC2)nc2ccc(NC(=O)c3ccc(Br)o3)cc12	-52.9
O=C(NCc1ccccc1)c1cc(-c2ccncc2)nc2ccccc12	-34
CC(=O)N1N=C(c2cccnc2)OC1c1ccc(C(C)C)cc1 (centres unmarked)	-30.1
COc1ccc(/C=C/CN2CCC(n3nccc3NC(=O)C3CC3)CC2)cc1	-72.7
CCN1CCN(CC(=O)Nc2ccc(OC(F)(F)F)cc2)CC1.Cl	-69.1
CCOC(=O)c1cccc(NC(=O)CSc2nnc(-c3ccoc3C)n2CCOC)c1	-19.7
CCCc1ccc(C(=O)O/N=C(\N)c2ccccn2)cc1	-0.642
CCCCCn1cnc2c(sc3nc4c(cc32)CSC(C)(C)C4)c1=O	-14.5
O=C(Nc1ccccc1)/C(=C/c1ccc(F)cc1)NC(=O)c1ccco1	-2.63
CC(C)=C(NC(=O)c1ccccc1Br)C(=O)NCCc1nc2ccccc2[nH]1	3.68
O=C(Cn1c(=O)oc2cc(S(=O)(=O)NCc3ccccc3)ccc21)N1CCCC1	15.2
COc1ccc(S(=O)(=O)N2CCOCC2)cc1N(C)S(=O)(=O)c1ccc(C)cc1	0.666
Cc1oc(-c2cccc(Cl)c2)nc1CS(=O)(=O)CC(=O)NC1CCCC1	6.45
CS(=O)(=O)N1CCN(C(=O)Cc2ccc([N+](=O)[O-])cc2)CC1	0.692
O=C(CCCCl)Nc1nc(-c2ccc3c(c2)OCCO3)cs1	9.6
CCOc1cc(-c2nc3ccccc3s2)ccc1O	4.57
CCO.N#Cc1c(SC(C(=O)O)c2ccccc2)nc2c(c1-c1cccs1)CCCC2 (centres unmarked)	25.2

SMILES	hERG current change (%, negative = inhibition) at 10uM [%]
O=C(CN1CCOCC1)NNc1nc(-c2ccccc2)c2cc(Br)ccc2n1	-38.7
O=C(NC(=S)Nc1cc(Cl)ccc1N1CCOCC1)c1ccc(-c2cccc(Cl)c2)o1	8.91
COc1ccc(CC(=O)N/N=C(/C)CC(=O)N(C)c2ccccc2)cc1	9.63
Cc1ccn(CC(=O)NC2CCCN(Cc3ccc(CC(C)C)cc3)C2)n1 (centres unmarked)	-55.2
COc1ccccc1C1CC(c2ccc(Cl)cc2Cl)Nc2nc(N)nn21 (centres unmarked)	-44.7
CCC1=Nc2cc(C(=O)NCc3ccco3)ccc2Sc2ccc(C)cc21	-0.612
CCCCCCCCOc1ccc(C(=O)O)cc1	13.3
O=C(OCc1ccc([N+](=O)[O-])cc1)c1ccccn1	-28.2
COc1cccc(CNc2nc3nc(C)cc(C)n3n2)c1	-15.6
CCOC(=O)C(C)Sc1nc2c(c(=O)[nH]c(=O)n2C)n1C/C=C(/C)Cl (centres unmarked)	-72.8
Clc1ccc(Cn2ncc3c(N4CCOCC4)ncnc32)cc1	-16.2
O=[N+]([O-])c1ccc(O)c(NC(=S)Nc2ccccc2)c1	23.9
Cc1ccc(-c2nnc(N3CCN(C(=O)c4cccs4)CC3)c3ccccc23)cc1	-65.4
CCOc1cccc2sc(N(CCN(CC)CC)C(=O)c3cccc(N4C(=O)CCC4=O)c3)nc12.Cl	-68.4
N#Cc1ccccc1OCCCN1CCC(Cc2ccccc2)CC1.O=C(O)C(=O)O	-80
Cc1nn(Cc2ccc(C(=O)NC3CCCCC3)o2)c(C)c1Br	-34.6
CN(CC(=O)NCc1cccs1)S(=O)(=O)c1cccc2nsnc12	0.981
CCOC(=O)c1c(C)[nH]c(C)c1S(=O)(=O)NCC1CCN(Cc2ccc(C)cc2)CC1	-60.2
O=C(Nc1ccc(Cl)cc1)C1=Cc2ccccc2OC1	-9.34
Cc1cc(Br)ccc1OCCCCNCCO.O=C(O)C(=O)O	-28.1
OCCN1CCN(c2nc(-c3ccccc3)c3cc(Cl)ccc3n2)CC1	-26.2
Cc1cccn2c(=O)c3cc(C(=O)NCC4CCCO4)c(=N)n(Cc4ccc(F)cc4)c3nc12 (centres unmarked)	-75.7
COC(=O)c1cc(C(=O)c2cccc(Cl)c2Cl)cn1C	-43.4
COc1ccc2oc(C(=O)OCC(=O)N3CC(C)OC(C)C3)c(C)c2c1 (centres unmarked)	-0.998

SMILES	hERG current change (%, negative = inhibition) at 10uM [%]
Cc1ccc(NCc2nnc(SCC(=O)c3ccccc3)n2Cc2ccco2)c(C)c1	-7.53
Cc1oc(-c2ccccc2)nc1CS(=O)CC(=O)N1CCc2ccccc2C1 (centres unmarked)	-20.5
COc1ccc(C(=O)CSc2nnc(CN3CCCCC3)n2-c2ccc(F)cc2)cc1	-57.7
CCOC(=O)C1=C(CN2CCCCCC2)NC(=O)NC1c1ccc2c(c1)OCO2 (centres unmarked)	-48.2
Cc1cc(C)cc(NC(=O)c2cnn(-c3ccccc3)c2C2CCNCC2)c1.Cl	-19.7
CCOC(=O)c1cnn(Cc2ccccc2Cl)c1N	-11
CC1CCN(CCCNC(=O)c2ccc(CSCc3cccc(Cl)c3)o2)CC1	-74.8
CCOc1ccc(N(CC(=O)NCc2cccnc2)S(=O)(=O)c2ccc(F)cc2)cc1	-13.6
Cc1ccc(Oc2ccccc2NC(=O)CN2C(=O)NC3(CCCC3)C2=O)cc1	11
CC(OC(=O)CN1C(=O)NC2(CCCC2)C1=O)C(=O)Nc1cccc(Cl)c1 (centres unmarked)	-15.3
COc1cccc(C(=O)Nc2cc(-c3cn4cccnc4n3)ccc2C)c1	-12
Cc1cc(C)c(S(=O)(=O)c2c(C)cccc2C)c(OCC(C)C)n1	2.76
N#Cc1ccsc1NC(=O)CN1CCN(Cc2ccccc2)CC1	-66.4
CC(C)CC(=O)N(c1ccc(F)cc1)C1C=CS(=O)(=O)C1 (centres unmarked)	14.4
COc1cccc(CC2(CO)CCCN(S(=O)(=O)N(C)C)C2)c1 (centres unmarked)	42.4
COc1ccc(OC)c(NC(=O)C2C(C(=O)O)C3(Cl)C(Cl)=C(Cl)C2(Cl)C3(Cl)Cl)c1 (centres unmarked)	7.73
CCCn1c(=O)[nH]c(=O)c2c1nc(-c1ccc(OC(F)F)c(OC)c1)n2CCOC	-50.5
O=C(CSc1nc(-c2ccccc2)cs1)Nc1nccs1	-8.07
O=[N+]([O-])c1cccc(-c2ccc(SCc3cccnc3)nn2)c1	-55
O=C(COc1ccc(Br)cc1)N1CCN(C2CCCC2)CC1	-63.6
S=c1[nH]ncn1/N=C/c1ccc(N2CCOCC2)cc1	14.9
O=C(CCN1CCN(c2ccc([N+](=O)[O-])cc2)CC1)c1ccc(Cl)cc1	-72.4
CN(C)CCCNC(=S)N(Cc1cccs1)Cc1cc2cc3c(cc2[nH]c1=O)OCCO3	6.79

From PMC4336329 (PLoS ONE, 2015)
